# The source made the active and inactive calls. How the calls were made is not given here.
# Assay: Vero 76 cell cytotoxicity, dose response, cytotoxicity control for VEEV inhibitor project, set 9 (AID 651930)
# Conditions: Vero 76 cytotoxicity; series mostly up to 25 µM; viability: at the top concentration
Compound,viability,outcome
CNCCN(C)Cc1nc2ccc(C#N)cc2c(=O)n1-c1ccccc1F,90.3% [at 50 µM] (inactive),
CN(C)c1cccc(-n2c(CN3CCNCC3)nc3ccc([N+](=O)[O-])cc3c2=O)c1,99.6% (inactive),
CCN1CCN(Cc2nc3ccc(-c4nn[nH]n4)cc3c(=O)n2-c2ccccc2)CC1,86.7% [at 50 µM] (inactive),
COc1ccccc1-n1c(CN2CCNCC2)nc2ccc([N+](=O)[O-])cc2c1=O,75.6% (inactive),
CNCCCN(C)Cc1nc2ccc([N+](=O)[O-])cc2c(=O)n1-c1ccccc1,102% [at 50 µM] (inactive),
O=c1nc(Nc2ccc(CCc3ccccc3)cc2)sc2ncccc12,83.9% [at 50 µM] (inactive),
CCN1CCN(Cc2nc3ncc([N+](=O)[O-])cc3c(=O)n2-c2ccccc2)CC1,101% (inactive),
O=c1c2cc([N+](=O)[O-])ccc2nc(C2CCNCC2)n1-c1ccccc1,82.6% (inactive),
O=c1nc(Nc2ccc(OCc3ccccc3)cc2)sc2ncc(F)cc12,86.1% (inactive),
O=c1c2cc([N+](=O)[O-])ccc2nc(CN2CCNCC2)n1-c1ccsc1,84.1% (inactive),
CCN1CCN(Cc2nc3ccc([N+](=O)[O-])cc3c(=O)n2C)CC1,85.9% (inactive),
CCN1CCN(Cc2nc3ccc([N+](=O)[O-])cc3c(=O)n2-c2ccccc2F)CC1,,inactive
CCN1CCN(Cc2nc3ccc(S(=O)(=O)O)cc3c(=O)n2-c2ccccc2)CC1,97.8% (inactive),
CCN1CCN(Cc2nc3ncccc3c(=O)n2-c2ccccc2)CC1,94.2% (inactive),
O=c1nc(Nc2cccc(OCc3ccccc3)c2)sc2ncccc12,73.5% (inactive),
CN1CCN(C)C(=Nc2ccc(C#N)cc2C(=O)Nc2cccc(F)c2)C1,84.5% [at 50 µM] (inactive),
COc1ccc(-n2c(CN3CCNCC3)nc3ccc([N+](=O)[O-])cc3c2=O)cc1,85.9% (inactive),
CCN1CCN(c2nc3ccc([N+](=O)[O-])cc3c(=O)n2-c2ccccc2)CC1,94.8% (inactive),
O=C1CN(Cc2nc3ccc([N+](=O)[O-])cc3c(=O)n2-c2ccccc2F)CCN1,93.4% [at 50 µM] (inactive),
COc1ccc(NC(=O)c2cc([N+](=O)[O-])ccc2N=C2CN(C)CCN2C)cc1,90.4% [at 5 µM] (inactive),

# — PubChem BioAssay AID651930 (Southern Research Specialized Biocontainment Screening …, 2012)
